About 25 (0.2%) of roughly 10,000 compounds were called active. This is one part of a sample in which actives are shown more often than they occur. Measured potencies and affinities stand elsewhere. A number with no mark means an inactive call.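 Rule for the calls: active = top tenth filtered wells with inhibition above zero that passed visual or statistical confirmation; inactive = the rest, including hits rejected on review.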
Assay: inhibitors of TNFa-induced VCAM-1 surface display, imaging, high-content imaging, pooled HUVEC, TNFa stimulus (AID 456);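 for inhibition: VCAM-1 immunofluorescence minus red nonspecific channel after plate median normalization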
Conditions: HUVEC TNFa-induced VCAM-1 surface expression, immunofluorescence imaging;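 compounds screened at 5 µM final in the well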
For `COc1ccc2oc(C)c(C(=O)Cn3ccnc3)c2c1`, the inhibition was “inactive”. With `COc1ccc(C)cc1-n1c(N)c(C#N)c(C#N)c1-c1ccc(OC)c(OC)c1OC` the inhibition was 77% (active). In the case of `Cc1ccc(NC(=O)c2ccco2)c(NC(=O)CN2C(=O)c3ccccc3C2=O)c1`, the inhibition was “inactive”. With `CSc1ncc(Cl)c(C(=O)Nc2ccc(S(=O)(=O)N3CCOCC3)cc2)n1` the inhibition was “inactive”. For `N#Cc1c2n(c(=O)[nH]c1=O)CCCCC2`, the inhibition was “inactive”. With `Cc1occc1C(=O)N1CCN(Cc2ccccc2)CC1` the inhibition was “inactive”. In the case of `CCOC(=O)Cn1nc(-c2ccc(Cl)cc2)cc1N`, the inhibition was “inactive”. For `CCC(=O)O[C@]1(C(=O)CCl)[C@@H](C)C[C@H]2[C@@H]3CCC4=CC(=O)C=C[C@]4(C)[C@@]3(F)[C@@H](O)C[C@@]21C`, the inhibition was 78.5% (active). In the case of `Cc1cc(-c2ccccc2)c(C#N)c(N)n1`, the inhibition was “inactive”. With `CCOc1ccc(-c2cc(C(=O)N3CCN(c4ccccn4)CC3)c3ccccc3n2)cc1` the inhibition was “inactive”. For `Cc1ccnc2c(N3C(=O)C4C5C=CC(C5)C4(C)C3=O)cccc12` (stereo not given), the inhibition was “inactive”. With `Cc1cc(Br)c(S(=O)(=O)n2nnc3ccccc32)cc1C` the inhibition was “inactive”. In the case of `Cc1ccc(-c2[nH]nc3c2C(c2ccc(OC(=O)N4CCOCC4)cc2)C(C#N)=C(N)O3)cc1` (stereo not given), the inhibition was “inactive”. In the case of `O=S1(=O)C=C(Sc2nnc(-c3ccccc3)o2)c2ccccc21`, the inhibition was “inactive”. With `Cc1n[nH]c(C)c1S(=O)(=O)N1CCCCCC1` the inhibition was “inactive”. For `O=C(CSc1nc2ccsc2c(=O)n1NC(=O)c1ccccc1)Nc1nccs1`, the inhibition was “inactive”. In the case of `O=C(CCn1c(=O)oc2ccccc21)NCCN1CCOCC1`, the inhibition was “inactive”. For `O=C(c1nn2cccnc2c1Cl)N1CCN(c2ccccc2)CC1`, the inhibition was “inactive”. In the case of `O=C(NCCN1CCOCC1)c1csc2c1CCCC2`, the inhibition was “inactive”. In the case of `COc1ccc(Cl)c(NC(=O)NCCN2CCN(c3ccccc3)CC2)c1`, the inhibition was “inactive”. In the case of `COCc1nnc(NC(=O)CCCOc2ccccc2)s1`, the inhibition was “inactive”. In the case of `COc1ccc(N2C(=O)CCC(C(=O)N3CCCCC3)C2c2ccc(OC)c(OC)c2)cc1` (stereo not given), the inhibition was “inactive”. For `CN(c1cccc(NC(=O)COc2ccccc2)c1)S(C)(=O)=O`, the inhibition was “inactive”. In the case of `COc1cc(NS(=O)(=O)N2CCCC2)cc(OC)c1OC`, the inhibition was “inactive”. For `CCCCn1cnc2c(c1=O)c1nc3ccccc3nc1n2Cc1ccc2c(c1)OCO2`, the inhibition was “inactive”. In the case of `C#CCN1C(=O)C(O)(CC(=O)c2cccc(OC)c2)c2ccccc21` (stereo not given), the inhibition was “inactive”. With `CCOc1ccc(N(CC(=O)Nc2ccc(C)c(C)c2)S(=O)(=O)c2c(C)noc2C)cc1` the inhibition was “inactive”. With `Cn1c(-c2ccc(F)cc2)cnc1SCC(=O)Nc1ccccc1N1CCOCC1` the inhibition was “inactive”. For `Cc1cc(C)n(C(=O)C23CC4CC(CC(C4)C2)C3)n1`, the inhibition was “inactive”. With `CCCCN(CCCC)CCn1cnc2c([nH]c3ccc(OC)cc32)c1=O` the inhibition was “inactive”. For `CCOc1ccc(Nc2nc(Cc3nnc(SCC(N)=O)o3)cs2)cc1`, the inhibition was “inactive”. In the case of `CC1Cc2ccccc2N1C(=O)CSc1nnc2n1C(C)(C)Cc1ccccc1-2` (stereo not given), the inhibition was “inactive”. With `CCOC(=O)c1sc(N)c(C(=O)OCC)c1COC(=O)C1CC(=O)N(Cc2ccco2)C1` (stereo not given) the inhibition was “inactive”. In the case of `CC1(C)CC(CCNC(=O)c2ccco2)CC(C)(C)N1`, the inhibition was “inactive”. In the case of `Cc1csc(NC(=O)CCCSc2nc3ccccc3s2)n1`, the inhibition was “inactive”. For `O=C(Nc1ccc(N2CCOCC2)c(Cl)c1)c1ccc(Br)o1`, the inhibition was “inactive”. With `CC1(C)C(c2ccccc2)=NC(c2ccccc2)N1O` (stereo not given) the inhibition was “inactive”. For `O=C(c1cnn2c(C(F)F)cc(-c3ccccc3)nc12)N1CCN2CCCC2C1` (stereo not given), the inhibition was “inactive”. In the case of `CCC(c1c(C)n(C)n(-c2ccccc2)c1=O)c1c(C)n(C)n(-c2ccccc2)c1=O`, the inhibition was “inactive”. Work on `COc1ccc(CCNC(=O)C2CCN(Cc3nc(-c4cccc(Cl)c4)oc3C)CC2)cc1OC` yielded an inhibition of 76.3%. With `Cc1cc(NC(=O)CSc2nnc(COc3cccc(C)c3C)n2Cc2ccco2)no1` the inhibition was “inactive”. In the case of `CCN(CC)CCn1c(=N)n(CCO)c2ccccc21`, the inhibition was “inactive”. With `CC(=O)Nc1ccc(Cc2ccncc2)cc1` the inhibition was “inactive”. In the case of `CNC(=O)CSc1nnc(-c2cc(C)cc(C)c2)o1`, the inhibition was “inactive”. With `CCOc1ccc(N(CC(=O)NC2CCCC2)S(=O)(=O)c2c(C)[nH]c(=O)[nH]c2=O)cc1` the inhibition was “inactive”. In the case of `CCOC(=O)CSc1nc2ccccc2c(=O)n1CCN1CCOCC1`, the inhibition was “inactive”. In the case of `COc1ccccc1N1CCN(C(=O)CSc2nc3ncnc(N)c3[nH]2)CC1`, the inhibition was “inactive”. In the case of `COC(=O)CCN(C(=O)c1ccc2c(c1)OCO2)c1ccccn1`, the inhibition was “inactive”. For `CCOC(=O)c1cc2c(=O)n3ccccc3nc2n(CC(C)C)c1=NC(=O)c1ccco1`, the inhibition was “inactive”. In the case of `CCOC(=O)CN1CC23C=CC(O2)C(C(=O)Nc2ccc(OCC)cc2)C3C1=O` (stereo not given), the inhibition was “inactive”. With `CCCN1CCN(CCCNC(=O)Cn2nc(-c3ccc(Cl)cc3)ccc2=O)CC1` the inhibition was “inactive”. For `Cc1cc(NS(=O)(=O)c2ccc(NC(=O)C(C)N3C(=O)c4ccccc4C3=O)cc2)nc(C)n1` (stereo not given), the inhibition was “inactive”. With `CCCC1(C(=O)OCC)NC(c2ccc(N(C)C)cc2)C2C(=O)N(c3ccccc3)C(=O)C21` (stereo not given) the inhibition was “inactive”. With `c1ccc(Cn2ncc3c2ncn2c(-c4ccncc4)nnc32)cc1` the inhibition was “inactive”. For `COc1ccc(Br)cc1S(=O)(=O)N1CCOCC1`, the inhibition was “inactive”. With `CC1Oc2ccccc2N(CC(=O)N(Cc2ccccc2)Cc2ccccn2)C1=O` (stereo not given) the inhibition was “inactive”. With `COc1ccccc1N1CCN(C(=O)c2cc(C3CC3)on2)CC1` the inhibition was “inactive”. For `Cc1ccc(NC(=O)CCC(=O)O)cc1F`, the inhibition was “inactive”. In the case of `COc1cccc(NC(=O)CN2CCN(c3ccccc3F)CC2)c1`, the inhibition was “inactive”. For `COc1ccc(OCC(=O)N2CCN(C(=O)COc3ccc(Br)cc3)CC2)cc1`, the inhibition was “inactive”. With `Cc1ccc2c(c1)NC(=O)C(CC(=O)NC1CCCCC1C)O2` (stereo not given) the inhibition was “inactive”. For `COC(=O)C1=C(C)n2nnnc2NC1c1ccc(Cl)cc1` (stereo not given), the inhibition was “inactive”. For `COC(=O)c1c(N)sc(C(=O)N2CCOCC2)c1C`, the inhibition was “inactive”. With `CN(C)c1ccc(C(=O)OCC(=O)NC2CCCCC2)cc1` the inhibition was “inactive”. With `O=C(c1csc2ccccc12)N1CCCCCC1` the inhibition was “inactive”. In the case of `CCCN1C=CC(=C2C(=O)c3ccccc3C2=O)C=C1`, the inhibition was “inactive”. For `COc1ccc2ccccc2c1CN1CCN(C)CC1`, the inhibition was “inactive”. In the case of `CS(=O)(=O)N1CCN(c2ccccc2NC(=O)c2cccs2)CC1`, the inhibition was “inactive”. For `CCOC(=O)c1c(NC(=O)CSc2nnc(-c3cccnc3)o2)sc(C)c1C`, the inhibition was “inactive”. For `Cc1cc(C)nc(SC2=CS(=O)(=O)c3ccccc32)n1`, the inhibition was 99.6%.

— PubChem BioAssay AID456 (Sanford-Burnham Center for Chemical Genomics, 2006)
